Test results taken from PubChem BioAssay AID2455 (National Center for Advancing Translational Sciences (NCATS), 2010).
The list shows a part of the results. Results filed as inconclusive are left out. Calls of active or inactive are those of the source. The call rests on the fitted dose curve.

Target: Vitamin D3 receptor (Homo sapiens) (UniProt P11473)
Test: Vitamin D Receptor Selectivity Assay for Inhibitors of the Interaction of Thyroid Hormone Receptor and Steroid Receptor Coregulator 2
Details: VDR LBD/SRC2-3 peptide, fluorescence polarization, 3 h
Description: NIH Molecular Libraries Probe Production Network [MLPCN] NIH Chemical Genomics Center [NCGC] MLPCN Grant: DK058080 Assay Provider: R. Kip Guy, St. Jude Children's Research Hospital NCGC Assay Overview: Thyroid receptor (TR) regulates many homeostatic processes including basal metabolism, cardiovascular function, body weight, and lipid trafficking. TR modulators are potential therapeutics for obesity and hyperlipidemias but current thyroid analogs have undesirable side effects, particularly cardiac stimulation. This secondary assay characterized compounds identified in the qHTS for Inhibitors of the Interaction of Thyroid Hormone Receptor and Steroid Receptor Coregulator 2 (PubChem AID 1485) for selectivity against the vitamin D receptor (VDR). […] Small molecule inhibitors that block the interaction of VDR and SRC2-3 are detected by a decrease in fluorescence polarization. […] Quantification of the vitamin D receptor-coregulator interaction. […]
NCGC Assay Protocol Summary: Twenty uL/well 1 uM VDR and 5 nM Alexa Fluor 647 SRC2-3 peptide in buffer (25 mM PIPES, pH 6.75, 50 mM NaCl, 0.01% NP-40, 6 uM LG190178, and 4% DMSO) was dispensed into black solid 384-well plates (Costar 3710) using a Biomek FX (Beckman Coulter) liquid handling system. […] The plates were read by an Envision (Perkin Elmer) to detect fluorescence polarization of Alexa Fluor 647 (620 nm excitation and 688 nm emission).

Vitamin D3 receptor (Homo sapiens), sequence (P11473 whole entry, looked up): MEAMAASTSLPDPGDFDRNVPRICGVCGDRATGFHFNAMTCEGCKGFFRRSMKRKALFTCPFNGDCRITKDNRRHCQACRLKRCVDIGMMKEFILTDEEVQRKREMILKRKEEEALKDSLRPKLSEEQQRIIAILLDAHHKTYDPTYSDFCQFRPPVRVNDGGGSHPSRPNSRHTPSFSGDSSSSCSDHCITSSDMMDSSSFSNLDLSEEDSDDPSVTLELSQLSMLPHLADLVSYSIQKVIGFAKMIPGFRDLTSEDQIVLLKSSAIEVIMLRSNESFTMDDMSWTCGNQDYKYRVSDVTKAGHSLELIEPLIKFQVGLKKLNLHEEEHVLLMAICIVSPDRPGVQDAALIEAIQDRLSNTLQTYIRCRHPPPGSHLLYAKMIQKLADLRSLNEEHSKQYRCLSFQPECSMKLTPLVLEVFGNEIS

SMILES | outcome
O=C(COC(=O)c1cccc([N+](=O)[O-])c1)NC1C2CC3CC(C2)CC1C3 (stereo unspecified) | inactive
